From PubChem BioAssay (EPA / NIEHS)
The source made the active and inactive calls. Rule for the calls: active = hit-call score of the fitted dose curve at least 0.9, where 1 is the maximum; inactive = score below 0.9.

Assays:
Conditions in all cases: mRNA level, 48 h; actives raise or lower the signal
[1] = read-out: Cytochrome P450 (CYP24A1), CYP24A1 (gene 1591); experiment: LTEA_HepaRG_CYP24A1: Life Technologies and Expression Analysis (LTEA) Assay for Cytochrome P450 (CYP24A1) using HepaRG (AID 2283478)
Method in brief: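 HepaRG cells plated 48 h, then exposed in duplicate in serum-free induction medium for 48 h to 8-point half-log series from 100 uM in 0.5% DMSO. CYP24A1 mRNA by Fluidigm qRT-PCR, normalized to ACTB, GAPDH, POLR2A; bidirectional fit versus DMSO.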

[2] = read-out: Cytochrome P450 (CYP1A2), CYP1A2 (gene 1544); experiment: LTEA_HepaRG_CYP1A2: Life Technologies and Expression Analysis (LTEA) Assay for Cytochrome P450 (CYP1A2) using HepaRG (AID 2283479)
Method in brief: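 Differentiated human HepaRG cells in serum-free induction medium exposed 48 hours in duplicate to 8 half-log concentrations from 100 uM, 0.5% DMSO. CYP1A2 mRNA quantified by qRT-PCR, normalized to ACTB, GAPDH and POLR2A; bidirectional fitting versus DMSO.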

[3] = read-out: cysteine-aspartic acid protease (CASP8), CASP8 (gene 841); experiment: LTEA_HepaRG_CASP8: Life Technologies and Expression Analysis (LTEA) Assay for cysteine-aspartic acid protease (CASP8) using HepaRG (AID 2283480)
Method in brief: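 qRT-PCR readout of CASP8 mRNA, normalized to three housekeeping genes, after 48 h chemical exposure of HepaRG cells; 8-point half-log series, top 100 uM, 0.5% DMSO vehicle. Bidirectional curve fitting against DMSO baseline.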

[4] = read-out: Cytochrome P450 (CYP2B6), CYP2B6 (gene 1555); experiment: LTEA_HepaRG_CYP2B6: Life Technologies and Expression Analysis (LTEA) Assay for Cytochrome P450 (CYP2B6) using HepaRG (AID 2283481)
Method in brief: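 Differentiated human HepaRG cells in serum-free induction medium, dosed in duplicate for 48 h over 8 half-log concentrations topping at 100 uM (0.5% DMSO). CYP2B6 mRNA measured by TaqMan qRT-PCR, normalized to ACTB, GAPDH, POLR2A; bidirectional fit versus DMSO.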

[5] = read-out: Cytochrome P450 2C19 (Homo sapiens) (UniProt P33261); experiment: LTEA_HepaRG_CYP2C19: Life Technologies and Expression Analysis (LTEA) Assay for CYP2C19 using HepaRG (AID 2283482)
Method in brief: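 Differentiated HepaRG cells in serum-free induction medium exposed 48 h in duplicate, 8 concentrations from 100 uM by half-log steps in 0.5% DMSO. CYP2C19 mRNA measured by TaqMan qRT-PCR, normalized to ACTB, GAPDH, POLR2A. Bidirectional fit versus DMSO.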

CYP2C8 (gene 1558) = experiment: LTEA_HepaRG_CYP2C8: Life Technologies and Expression Analysis (LTEA) Assay for CYP2C8 using HepaRG (AID 2283483)
Method in brief: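 HepaRG (human liver line), 48 h chemical exposure, 8-pt half-log series from 100 uM, 0.5% DMSO vehicle. Readout: CYP2C8 transcript by qRT-PCR, housekeeping-normalized. Bidirectional fit vs DMSO baseline.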

CYP2C9 (gene 1559) = experiment: LTEA_HepaRG_CYP2C9: Life Technologies and Expression Analysis (LTEA) Assay for CYP2C9 using HepaRG (AID 2283484)
Method in brief: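 HepaRG, 48 h dosing, 8-pt half-log series, top 100 uM, 0.5% DMSO vehicle. Read-out: CYP2C9 transcript by TaqMan qRT-PCR, housekeeping-normalized (ACTB/GAPDH/POLR2A). Gain or loss fitted vs DMSO baseline.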

CYP2E1 (gene 1571) = experiment: LTEA_HepaRG_CYP2E1: Life Technologies and Expression Analysis (LTEA) Assay for CYP2E1 using HepaRG (AID 2283485)
Method in brief: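 CYP2E1 transcript measured by Fluidigm qRT-PCR against three housekeeping genes in human HepaRG cells treated 48 h (top 100 uM, half-log steps, 0.5% DMSO vehicle). Gain or loss fitted relative to DMSO baseline.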

CYP4A11 (gene 1579) = experiment: LTEA_HepaRG_CYP4A11: Life Technologies and Expression Analysis (LTEA) Assay for CYP4A11 using HepaRG (AID 2283486)
Method in brief: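 Differentiated HepaRG cells, 48 h after plating, exposed in duplicate for 48 h to 8 half-log concentrations up to 100 uM in 0.5% DMSO in serum-free induction medium. CYP4A11 mRNA measured by TaqMan qRT-PCR, normalized to ACTB, GAPDH and POLR2A.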

[6] = read-out: Cytochrome P450 3A4 (Homo sapiens) (UniProt P08684); experiment: LTEA_HepaRG_CYP3A4: Life Technologies and Expression Analysis (LTEA) Assay for CYP3A4 using HepaRG (AID 2283487)
Method in brief: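 Differentiated HepaRG cells in serum-free induction medium exposed in duplicate for 48 h to 8 half-log concentrations up to 100 uM in 0.5% DMSO. CYP3A4 mRNA measured by qRT-PCR normalized to ACTB, GAPDH and POLR2A; bidirectional fit versus DMSO.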

Cytochrome P450 2C19 (Homo sapiens), sequence (P33261 whole entry, looked up): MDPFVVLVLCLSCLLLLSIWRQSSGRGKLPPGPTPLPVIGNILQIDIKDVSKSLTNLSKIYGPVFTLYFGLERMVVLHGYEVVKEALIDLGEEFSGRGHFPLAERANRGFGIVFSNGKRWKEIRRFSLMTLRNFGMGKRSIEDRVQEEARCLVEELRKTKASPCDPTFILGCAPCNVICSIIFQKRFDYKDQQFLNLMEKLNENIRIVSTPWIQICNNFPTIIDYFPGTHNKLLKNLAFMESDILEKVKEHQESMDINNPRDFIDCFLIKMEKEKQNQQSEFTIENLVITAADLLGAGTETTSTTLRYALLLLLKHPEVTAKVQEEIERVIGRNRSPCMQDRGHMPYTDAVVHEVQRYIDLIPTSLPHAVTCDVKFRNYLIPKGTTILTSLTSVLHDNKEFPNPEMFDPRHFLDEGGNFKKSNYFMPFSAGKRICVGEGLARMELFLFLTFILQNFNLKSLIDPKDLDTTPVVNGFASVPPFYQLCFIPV
Cytochrome P450 3A4 (Homo sapiens), sequence (P08684 whole entry, looked up): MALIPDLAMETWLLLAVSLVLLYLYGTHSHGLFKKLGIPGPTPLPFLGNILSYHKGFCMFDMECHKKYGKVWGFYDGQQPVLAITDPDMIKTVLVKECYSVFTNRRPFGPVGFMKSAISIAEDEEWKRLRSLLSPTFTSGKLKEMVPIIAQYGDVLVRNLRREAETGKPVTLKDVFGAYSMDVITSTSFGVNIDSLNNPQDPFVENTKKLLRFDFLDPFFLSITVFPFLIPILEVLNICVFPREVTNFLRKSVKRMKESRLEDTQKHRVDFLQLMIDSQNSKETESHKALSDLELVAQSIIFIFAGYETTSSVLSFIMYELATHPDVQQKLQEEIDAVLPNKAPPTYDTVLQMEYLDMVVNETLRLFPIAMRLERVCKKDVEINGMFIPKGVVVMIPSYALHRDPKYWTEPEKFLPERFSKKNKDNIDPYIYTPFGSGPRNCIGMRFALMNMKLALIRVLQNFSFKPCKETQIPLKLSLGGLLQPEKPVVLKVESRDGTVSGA

C[Si]1(C)O[Si](C)(C)O[Si](C)(C)O[Si](C)(C)O1
outcome [1]: inactive
outcome [2]: inactive
outcome [3]: inactive
outcome [4]: inactive
outcome [5]: inactive
outcome (CYP2C8 (gene 1558)): inactive
outcome (CYP2C9 (gene 1559)): inactive
outcome (CYP2E1 (gene 1571)): inactive
outcome (CYP4A11 (gene 1579)): inactive
outcome [6]: inactive

O=C(OCCCCCOC(=O)c1ccccc1)c1ccccc1
outcome [1]: inactive
AC50 [2]: 1.58 µM (active)
AC50 [3]: 0.942 µM (active)
AC50 [4]: 0.969 µM (active)
AC50 [5]: 2.44 µM (active)
AC50 (CYP2C8 (gene 1558)): 0.726 µM (active)
outcome (CYP2C9 (gene 1559)): inactive
outcome (CYP2E1 (gene 1571)): inactive
AC50 (CYP4A11 (gene 1579)): 1.94 µM (active)
outcome [6]: inactive

CC1(C)NC(=O)NC1=O
outcome [1]: inactive
outcome [2]: inactive
outcome [3]: inactive
outcome [4]: inactive
outcome [5]: inactive
outcome (CYP2C8 (gene 1558)): inactive
outcome (CYP2C9 (gene 1559)): inactive
outcome (CYP2E1 (gene 1571)): inactive
outcome (CYP4A11 (gene 1579)): inactive
outcome [6]: inactive

CCCCN(CCCC)CCCC
outcome [1]: inactive
outcome [2]: inactive
outcome [3]: inactive
outcome [4]: inactive
outcome [5]: inactive
outcome (CYP2C8 (gene 1558)): inactive
outcome (CYP2C9 (gene 1559)): inactive
outcome (CYP2E1 (gene 1571)): inactive
outcome (CYP4A11 (gene 1579)): inactive
outcome [6]: inactive

C=CCc1ccc(O)c(OC)c1
outcome [1]: inactive
outcome [2]: inactive
outcome [3]: inactive
outcome [4]: inactive
outcome [5]: inactive
outcome (CYP2C8 (gene 1558)): inactive
outcome (CYP2C9 (gene 1559)): inactive
outcome (CYP2E1 (gene 1571)): inactive
outcome (CYP4A11 (gene 1579)): inactive
outcome [6]: inactive

CCCCc1ccc2c(n1)[C@@H](c1ccc(OC)cc1C[C@H](C)C(=O)O)[C@H](C(=O)O)[C@H]2c1ccc2c(c1)OCO2
outcome [1]: inactive
outcome [2]: inactive
outcome [3]: inactive
outcome [4]: inactive
outcome [5]: inactive
outcome (CYP2C8 (gene 1558)): inactive
outcome (CYP2C9 (gene 1559)): inactive
outcome (CYP2E1 (gene 1571)): inactive
outcome (CYP4A11 (gene 1579)): inactive
outcome [6]: inactive

CC(CO)OC(C)CO (configuration not stated) (tested in a mixture with another compound)
outcome [1]: inactive
outcome [2]: inactive
outcome [3]: inactive
outcome [4]: inactive
outcome [5]: inactive
outcome (CYP2C8 (gene 1558)): inactive
outcome (CYP2C9 (gene 1559)): inactive
outcome (CYP2E1 (gene 1571)): inactive
outcome (CYP4A11 (gene 1579)): inactive
outcome [6]: inactive

COCCOCCOC
AC50 [1]: 0.388 µM (active)
AC50 [2]: 0.95 µM (active)
AC50 [3]: 1.57 µM (active)
AC50 [4]: 0.993 µM (active)
outcome [5]: inactive
AC50 (CYP2C8 (gene 1558)): 0.712 µM (active)
outcome (CYP2C9 (gene 1559)): inactive
outcome (CYP2E1 (gene 1571)): inactive
outcome (CYP4A11 (gene 1579)): inactive
outcome [6]: inactive

CC1=C(/C=C/C(C)=C/C=C/C(C)=C/CO)C(C)(C)CCC1
outcome [1]: inactive
outcome [2]: inactive
outcome [3]: inactive
AC50 [4]: 26.7 µM (active)
AC50 [5]: 43.5 µM (active)
AC50 (CYP2C8 (gene 1558)): 52.2 µM (active)
outcome (CYP2C9 (gene 1559)): inactive
AC50 (CYP2E1 (gene 1571)): 52.2 µM (active)
AC50 [6]: 23.6 µM (active)

CN[C@H]1CC[C@@H](c2ccc(Cl)c(Cl)c2)c2ccc(S(N)(=O)=O)cc21
outcome [1]: inactive
outcome [2]: inactive
outcome [3]: inactive
AC50 [4]: 11.4 µM (active)
outcome [5]: inactive
outcome (CYP2C8 (gene 1558)): inactive
AC50 (CYP2C9 (gene 1559)): 34.1 µM (active)
AC50 (CYP2E1 (gene 1571)): 13 µM (active)
AC50 (CYP4A11 (gene 1579)): 21.4 µM (active)
AC50 [6]: 89.2 µM (active)

NCCO
outcome [1]: inactive
outcome [2]: inactive
outcome [3]: inactive
outcome [4]: inactive
outcome [5]: inactive
outcome (CYP2C8 (gene 1558)): inactive
outcome (CYP2C9 (gene 1559)): inactive
outcome (CYP2E1 (gene 1571)): inactive
outcome [6]: inactive

Cc1c(C(=O)O)c(O)cc2c1C(=O)c1c(O)c([C@@H]3O[C@H](CO)[C@@H](O)[C@H](O)[C@H]3O)c(O)c(O)c1C2=O
outcome [1]: inactive
outcome [2]: inactive
outcome [3]: inactive
outcome [4]: inactive
outcome [5]: inactive
outcome (CYP2C8 (gene 1558)): inactive
outcome (CYP2C9 (gene 1559)): inactive
outcome (CYP2E1 (gene 1571)): inactive
outcome (CYP4A11 (gene 1579)): inactive
outcome [6]: inactive

Oc1ccc2c(c1)OC[C@@H](N1CCC(O)(c3ccc(F)cc3)CC1)[C@H]2O
outcome [1]: inactive
outcome [2]: inactive
outcome [3]: inactive
outcome [4]: inactive
outcome [5]: inactive
outcome (CYP2C8 (gene 1558)): inactive
outcome (CYP2C9 (gene 1559)): inactive
outcome (CYP2E1 (gene 1571)): inactive
outcome [6]: inactive

CCCCCCOCCO
outcome [1]: inactive
outcome [2]: inactive
outcome [3]: inactive
outcome [4]: inactive
outcome [5]: inactive
outcome (CYP2C8 (gene 1558)): inactive
outcome (CYP2C9 (gene 1559)): inactive
outcome (CYP2E1 (gene 1571)): inactive
outcome [6]: inactive

Cc1nc(C)nc(N2C[C@@H](C)N(c3ccnc([C@@H](C)O)n3)[C@@H](C)C2)n1
outcome [1]: inactive
outcome [2]: inactive
outcome [3]: inactive
outcome [4]: inactive
outcome [5]: inactive
outcome (CYP2C8 (gene 1558)): inactive
AC50 (CYP2C9 (gene 1559)): 25 µM (active)
outcome (CYP2E1 (gene 1571)): inactive
outcome [6]: inactive

COc1ccc(C)cc1N
outcome [1]: inactive
outcome [2]: inactive
outcome [3]: inactive
AC50 [4]: 25.6 µM (active)
outcome [5]: inactive
outcome (CYP2C8 (gene 1558)): inactive
outcome (CYP2C9 (gene 1559)): inactive
outcome (CYP2E1 (gene 1571)): inactive
outcome (CYP4A11 (gene 1579)): inactive
outcome [6]: inactive

CCCCOC(=O)CCCCCCCCC(=O)OCCCC
outcome [1]: inactive
outcome [2]: inactive
outcome [3]: inactive
outcome [4]: inactive
outcome [5]: inactive
outcome (CYP2C8 (gene 1558)): inactive
outcome (CYP2C9 (gene 1559)): inactive
outcome (CYP2E1 (gene 1571)): inactive
outcome (CYP4A11 (gene 1579)): inactive
outcome [6]: inactive

CCCCCCCC=O
outcome [1]: inactive
AC50 [2]: 50 µM (active)
outcome [3]: inactive
outcome [4]: inactive
outcome [5]: inactive
outcome (CYP2C8 (gene 1558)): inactive
outcome (CYP2C9 (gene 1559)): inactive
outcome (CYP2E1 (gene 1571)): inactive
outcome [6]: inactive

O=C(N[C@@H](Cc1ccccc1)[C@@H](O)C(=O)N1C[C@@H](O)[C@@H](O)C1)c1cc2cc(Cl)ccc2[nH]1
outcome [1]: inactive
AC50 [2]: 74.1 µM (active)
outcome [3]: inactive
AC50 [4]: 11.9 µM (active)
AC50 [5]: 4.24 µM (active)
outcome (CYP2C8 (gene 1558)): inactive
AC50 (CYP2C9 (gene 1559)): 12.5 µM (active)
outcome (CYP2E1 (gene 1571)): inactive
outcome [6]: inactive

CC1(C)CC(N=C=O)CC(C)(CN=C=O)C1 (configuration not stated)
outcome [1]: inactive
outcome [2]: inactive
outcome [3]: inactive
outcome [4]: inactive
outcome [5]: inactive
outcome (CYP2C8 (gene 1558)): inactive
outcome (CYP2C9 (gene 1559)): inactive
AC50 (CYP2E1 (gene 1571)): 24 µM (active)
outcome [6]: inactive

Cc1cccc([N+](=O)[O-])c1C
outcome [1]: inactive
outcome [2]: inactive
outcome [3]: inactive
outcome [4]: inactive
outcome [5]: inactive
outcome (CYP2C8 (gene 1558)): inactive
outcome (CYP2C9 (gene 1559)): inactive
outcome (CYP2E1 (gene 1571)): inactive
outcome (CYP4A11 (gene 1579)): inactive
outcome [6]: inactive
